{
  "source": "PubChem BioAssay",
  "data": [
    {"system": "not listed separately", "assay": "RPMI8226 myeloma cell viability, profiling panel, resazurin fluorescence, basal, 24 h, PK04 Diversity Set (AID 1180);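 note: RPMI8826 multiple myeloma cell line at 5000 cells per well; test concentration not given here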", "conditions": "higher = more signal", "values": [
      {"smiles": "CCOC(=O)[C@H](CC(C)C)NC(=O)CCC1CC(OC(=O)NCc2ccc3c(c2)OCO3)CC2(CCCC(COC(=O)NCCc3ccc(Cl)cc3)O2)O1", "note": "(stereo not given in full)", "z-score": 1.13},
      {"smiles": "CC(CCN1CCc2nc(-c3ccccc3)c(-c3ccccc3)cc2C1)=NOC(C)CN1CCCc2nc(C)c(C)cc21", "note": "(stereo not given)", "z-score": -0.469},
      {"smiles": "O=C1[C@H]2[C@H]3[C@H](O)[C@H](O)CC(=NO[C@@H]4O[C@H](CO)[C@@H](O)[C@H](O)[C@H]4O)[C@@H]3CC[C@H]2C(=O)N1C[C@@H]1CCCO1", "z-score": 0.062},
      {"smiles": "COc1ccc(O[C@H]2C=C[C@@H](c3ccccc3)O[C@@H]2COC(=O)CCC(C)=NOC[C@@H](O)COCc2ccco2)cc1", "z-score": 0.37},
      {"smiles": "CC(C)=CCCC(C)=CCON=C1C[C@@H](O)[C@@H](O)[C@@H]2[C@@H]3C(=O)N(c4cccc(Oc5ccccc5)c4)C(=O)[C@@H]3CC[C@H]12", "z-score": 0.157},
      {"smiles": "CO[C@@H]1C=CCC(=O)N[C@@H](C)C(=O)OC[C@@H](NS(=O)(=O)c2ccc(C)cc2)[C@H](C)C=CCC(=O)OC[C@H]1C", "z-score": 0.135},
      {"smiles": "COc1ccc(COC(=O)NN=C2C[C@@H](O)[C@@H](O)[C@@H]3[C@@H]4C(=O)N(c5cccc(Oc6ccccc6)c5)C(=O)[C@@H]4CC[C@H]23)cc1", "z-score": 0.487},
      {"smiles": "CCOC(=O)CCN1C(=O)[C@H]2[C@H]3[C@H](O)[C@H](O)CC(=NNC(=O)OCc4ccccc4)[C@H]3CC[C@H]2C1=O", "z-score": 0.0536},
      {"smiles": "CO[C@@H](C(C)C)[C@@H](C)C1OC(=O)CC1O", "note": "(stereo not given in full)", "z-score": -1.17},
      {"smiles": "CCN1C(=O)[C@H]2[C@H]3[C@H](O)[C@H](O)CC(=NO[C@H](C)c4cn([C@@H]5COC[C@H]5O)nn4)[C@@H]3CC[C@H]2C1=O", "z-score": -0.767},
      {"smiles": "CCOC(=O)[C@H](CC(C)C)NC(=O)CCC1CC(OC(=O)NCCc2ccc(F)cc2)CC2(CCCC(COC(=O)NCc3cccc(C(F)(F)F)c3)O2)O1", "note": "(stereo not given in full)", "z-score": 0.15},
      {"smiles": "O=C1CCCC=C1C(O)C1CCCCC1", "note": "(stereo not given)", "z-score": 0.289},
      {"smiles": "COc1ccc(COC(=O)NN=C2C[C@@H](O)[C@@H](O)[C@@H]3[C@@H]4C(=O)N(C5CCCCC5)C(=O)[C@@H]4CC[C@@H]23)cc1", "z-score": -0.481},
      {"smiles": "O=C1C2=CC[C@H]3C(=O)N(C4CCCCC4)C(=O)[C@H]3[C@H]2[C@H](O)[C@@H]2O[C@H]12", "z-score": -4.05},
      {"smiles": "O=C1C[C@@H](O)[C@@H](O)[C@@H]2[C@@H]3C(=O)N(C4CCCCC4)C(=O)[C@@H]3CC[C@@H]12", "z-score": -0.27},
      {"smiles": "C=CC[C@@H]1C=C[C@H](ON=CC[C@@H]2C=C[C@H](OC(C)=O)[C@@H](COC(C)=O)O2)[C@@H](CO)O1", "z-score": -0.687},
      {"smiles": "CC(CCC(=O)OC[C@H]1O[C@H](C#Cc2ccccc2)C=C[C@@H]1Oc1ccc(C)cc1)=NO[C@H](C)c1cn([C@@H]2COC[C@H]2O)nn1", "z-score": -0.474},
      {"smiles": "COC(=O)[C@@H]1CC[C@H](C)[C@@H](c2ccc(C)cc2)N1C(=O)c1ccc(C=NOC[C@@H](O)[C@H]2O[C@@H]3OC(C)(C)O[C@@H]3[C@H]2O)cc1", "z-score": -0.772},
      {"smiles": "C=CC[C@@H]1C=C[C@H](Oc2ccc(C)cc2)[C@@H](COC(=O)NCc2cccc3ccccc23)O1", "z-score": 0.901},
      {"smiles": "CCOC(=O)[C@H](CC(C)C)NC(=O)CCC1CC(OC(=O)NCc2ccc3c(c2)OCO3)CC2(CCCC(COC(=O)NCCC(C)C)O2)O1", "note": "(stereo not given in full)", "z-score": 0.497},
      {"smiles": "CCOC(=O)CCN1C(=O)[C@H]2[C@H]3[C@H](O)[C@H](O)CC(=NO[C@@H]4O[C@H](CO)[C@@H](O)[C@H](O)[C@H]4O)[C@@H]3CC[C@H]2C1=O", "z-score": -0.634},
      {"smiles": "COC(=O)[C@H](C)NC(=O)CCC1CC(OC(=O)NCc2ccc3c(c2)OCO3)CC2(CCCC(COC(=O)NCCCN3CCCC3=O)O2)O1", "note": "(stereo not given in full)", "z-score": 0.0805},
      {"smiles": "Cc1ccc(S(=O)(=O)N[C@@H]2COC(=O)CC=C[C@@H](C)[C@H](NS(=O)(=O)c3ccc(C)cc3)COC(=O)[C@H](C)NC(=O)CC=C[C@H]2C)cc1", "z-score": -0.24},
      {"smiles": "CCOC(=O)[C@H](CC(C)C)NC(=O)CCC1CC(OC(=O)NCc2ccc3c(c2)OCO3)CC2(CCCC(COC(=O)NCCOC)O2)O1", "note": "(stereo not given in full)", "z-score": 0.912}
    ]},
    {"target": "E3 ubiquitin-protein ligase XIAP (Homo sapiens) (UniProt P98170)", "sequence (P98170 whole entry, looked up)": "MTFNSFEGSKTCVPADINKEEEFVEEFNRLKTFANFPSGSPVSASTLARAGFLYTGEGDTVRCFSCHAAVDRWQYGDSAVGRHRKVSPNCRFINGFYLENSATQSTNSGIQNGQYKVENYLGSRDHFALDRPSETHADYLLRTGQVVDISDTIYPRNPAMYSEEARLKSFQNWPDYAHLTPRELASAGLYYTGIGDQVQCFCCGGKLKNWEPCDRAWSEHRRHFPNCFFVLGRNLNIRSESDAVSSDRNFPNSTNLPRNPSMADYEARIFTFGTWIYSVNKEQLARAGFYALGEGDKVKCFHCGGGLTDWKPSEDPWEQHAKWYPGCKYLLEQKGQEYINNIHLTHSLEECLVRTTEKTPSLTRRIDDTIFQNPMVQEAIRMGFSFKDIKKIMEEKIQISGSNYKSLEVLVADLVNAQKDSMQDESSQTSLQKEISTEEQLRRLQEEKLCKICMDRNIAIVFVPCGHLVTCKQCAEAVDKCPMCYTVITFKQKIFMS", "assay": "XIAP binders, primary screen, biophysical, small-molecule microarray, fluorescence 635 nm (AID 1181);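 note: score merges 667 nm emission and signal to noise over triplicate slides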", "conditions": "small-molecule microarray binding, higher = more signal", "values": [
      {"smiles": "COc1ccc(COC(=O)NN=C2C[C@@H](O)[C@@H](O)[C@@H]3[C@@H]4C(=O)N(Cc5ccccc5)C(=O)[C@@H]4CC[C@@H]23)cc1", "composite z-score": -0.102},
      {"smiles": "O=C1C=C[C@@H](O)[C@@H]2[C@@H]3C(=O)N(Cc4ccccc4)C(=O)[C@@H]3CC[C@@H]12", "composite z-score": -0.0566},
      {"smiles": "CCCC[C@H]1CN2[C@@H](CC[C@@H](C)[C@@H]2c2ccc(Br)cc2)C(=O)O1", "composite z-score": 0.127},
      {"smiles": "COc1ccc(O[C@H]2C=C[C@@H](C#Cc3ccccc3)O[C@@H]2CO)cc1", "composite z-score": -0.0412},
      {"smiles": "O=C(NCCC[N+]1=CC=NC1c1ccccc1)N1CCCc2nc(-c3ccc(Br)cc3)ccc21", "note": "(stereo not given)", "composite z-score": -0.105},
      {"smiles": "C[C@H]1CC[C@@H](C(=O)O)N[C@@H]1c1ccc(C#Cc2ccccc2)cc1", "composite z-score": -0.0773},
      {"smiles": "CC(C)CN1CCc2nc(-c3ccccc3)c3c(c2C1)CO[C@@H](C)C3", "composite z-score": -0.22},
      {"smiles": "COc1ccc(COC(=O)NN=C2C[C@@H](O)[C@@H](O)[C@@H]3[C@@H]4C(=O)N(Cc5ccc6c(c5)OCO6)C(=O)[C@@H]4CC[C@H]23)cc1", "composite z-score": 0.0498},
      {"smiles": "COC(=O)C(C(=O)OC)C1CCCC(=O)C1", "note": "(stereo not given)", "composite z-score": -0.34},
      {"smiles": "CC(C)[C@@H](OCc1ccccc1)[C@H](C)C=NOC[C@@H](O)[C@H]1O[C@@H]2OC(C)(C)O[C@@H]2[C@H]1O", "composite z-score": 0.191},
      {"smiles": "CCc1cc2c(nc1CC)CCN(CCC(C)=NO[C@@H]1O[C@H](COC(C)=O)[C@@H](OC(C)=O)[C@H](OC(C)=O)[C@H]1OC(C)=O)C2", "composite z-score": 0.0825},
      {"smiles": "COC(=O)[C@H](C)NC(=O)CCC1CC(OC(=O)NCCc2ccc(F)cc2)CC2(CCCC(COC(=O)NCCc3ccccc3OC)O2)O1", "note": "(stereo not given in full)", "composite z-score": -0.0615},
      {"smiles": "CCOC(=O)[C@H](CC(C)C)NC(=O)CCC1CC(OC(=O)NCc2ccc3c(c2)OCO3)CC2(CCCC(COC(=O)NCCc3ccc(Cl)cc3)O2)O1", "note": "(stereo not given in full)", "composite z-score": -0.157},
      {"smiles": "CC(CCN1CCc2nc(-c3ccccc3)c(-c3ccccc3)cc2C1)=NOC(C)CN1CCCc2nc(C)c(C)cc21", "note": "(stereo not given)", "composite z-score": 0.326},
      {"smiles": "O=C1[C@H]2[C@H]3[C@H](O)[C@H](O)CC(=NO[C@@H]4O[C@H](CO)[C@@H](O)[C@H](O)[C@H]4O)[C@@H]3CC[C@H]2C(=O)N1C[C@@H]1CCCO1", "composite z-score": -0.152},
      {"smiles": "COc1ccc(O[C@H]2C=C[C@@H](c3ccccc3)O[C@@H]2COC(=O)CCC(C)=NOC[C@@H](O)COCc2ccco2)cc1", "composite z-score": 0.122},
      {"smiles": "CC(C)=CCCC(C)=CCON=C1C[C@@H](O)[C@@H](O)[C@@H]2[C@@H]3C(=O)N(c4cccc(Oc5ccccc5)c4)C(=O)[C@@H]3CC[C@H]12", "composite z-score": -0.102},
      {"smiles": "CO[C@@H]1C=CCC(=O)N[C@@H](C)C(=O)OC[C@@H](NS(=O)(=O)c2ccc(C)cc2)[C@H](C)C=CCC(=O)OC[C@H]1C", "composite z-score": 0.201},
      {"smiles": "COc1ccc(COC(=O)NN=C2C[C@@H](O)[C@@H](O)[C@@H]3[C@@H]4C(=O)N(c5cccc(Oc6ccccc6)c5)C(=O)[C@@H]4CC[C@H]23)cc1", "composite z-score": 0.274},
      {"smiles": "CCOC(=O)CCN1C(=O)[C@H]2[C@H]3[C@H](O)[C@H](O)CC(=NNC(=O)OCc4ccccc4)[C@H]3CC[C@H]2C1=O", "composite z-score": -0.163},
      {"smiles": "CO[C@@H](C(C)C)[C@@H](C)C1OC(=O)CC1O", "note": "(stereo not given in full)", "composite z-score": -0.0391},
      {"smiles": "CCN1C(=O)[C@H]2[C@H]3[C@H](O)[C@H](O)CC(=NO[C@H](C)c4cn([C@@H]5COC[C@H]5O)nn4)[C@@H]3CC[C@H]2C1=O", "composite z-score": -0.124},
      {"smiles": "CCOC(=O)[C@H](CC(C)C)NC(=O)CCC1CC(OC(=O)NCCc2ccc(F)cc2)CC2(CCCC(COC(=O)NCc3cccc(C(F)(F)F)c3)O2)O1", "note": "(stereo not given in full)", "composite z-score": -0.383},
      {"smiles": "O=C1CCCC=C1C(O)C1CCCCC1", "note": "(stereo not given)", "composite z-score": -0.242},
      {"smiles": "COc1ccc(COC(=O)NN=C2C[C@@H](O)[C@@H](O)[C@@H]3[C@@H]4C(=O)N(C5CCCCC5)C(=O)[C@@H]4CC[C@@H]23)cc1", "composite z-score": 0.0225},
      {"smiles": "O=C1C2=CC[C@H]3C(=O)N(C4CCCCC4)C(=O)[C@H]3[C@H]2[C@H](O)[C@@H]2O[C@H]12", "composite z-score": 0.0694},
      {"smiles": "O=C1C[C@@H](O)[C@@H](O)[C@@H]2[C@@H]3C(=O)N(C4CCCCC4)C(=O)[C@@H]3CC[C@@H]12", "composite z-score": 0.333},
      {"smiles": "C=CC[C@@H]1C=C[C@H](ON=CC[C@@H]2C=C[C@H](OC(C)=O)[C@@H](COC(C)=O)O2)[C@@H](CO)O1", "composite z-score": -0.158},
      {"smiles": "CC(CCC(=O)OC[C@H]1O[C@H](C#Cc2ccccc2)C=C[C@@H]1Oc1ccc(C)cc1)=NO[C@H](C)c1cn([C@@H]2COC[C@H]2O)nn1", "composite z-score": -0.0793},
      {"smiles": "COC(=O)[C@@H]1CC[C@H](C)[C@@H](c2ccc(C)cc2)N1C(=O)c1ccc(C=NOC[C@@H](O)[C@H]2O[C@@H]3OC(C)(C)O[C@@H]3[C@H]2O)cc1", "composite z-score": -0.173},
      {"smiles": "C=CC[C@@H]1C=C[C@H](Oc2ccc(C)cc2)[C@@H](COC(=O)NCc2cccc3ccccc23)O1", "composite z-score": -0.0559},
      {"smiles": "CCOC(=O)[C@H](CC(C)C)NC(=O)CCC1CC(OC(=O)NCc2ccc3c(c2)OCO3)CC2(CCCC(COC(=O)NCCC(C)C)O2)O1", "note": "(stereo not given in full)", "composite z-score": 0.0065},
      {"smiles": "CCOC(=O)CCN1C(=O)[C@H]2[C@H]3[C@H](O)[C@H](O)CC(=NO[C@@H]4O[C@H](CO)[C@@H](O)[C@H](O)[C@H]4O)[C@@H]3CC[C@H]2C1=O", "composite z-score": -0.0125},
      {"smiles": "COC(=O)[C@H](C)NC(=O)CCC1CC(OC(=O)NCc2ccc3c(c2)OCO3)CC2(CCCC(COC(=O)NCCCN3CCCC3=O)O2)O1", "note": "(stereo not given in full)", "composite z-score": -0.245},
      {"smiles": "Cc1ccc(S(=O)(=O)N[C@@H]2COC(=O)CC=C[C@@H](C)[C@H](NS(=O)(=O)c3ccc(C)cc3)COC(=O)[C@H](C)NC(=O)CC=C[C@H]2C)cc1", "composite z-score": -0.227},
      {"smiles": "CCOC(=O)[C@H](CC(C)C)NC(=O)CCC1CC(OC(=O)NCc2ccc3c(c2)OCO3)CC2(CCCC(COC(=O)NCCOC)O2)O1", "note": "(stereo not given in full)", "composite z-score": -0.0784}
    ]}
  ]
}
